Assay results taken from ChEMBL document CHEMBL4296182, “CO-ADD screening of NIH NCI Diversity Set V”.

System: Escherichia coli
Assay: Antibacterial activity against Escherichia coli ATCC 25922 (CO-ADD:GN_001); MIC in CAMBH media using NBS plates, by Resazurin F(560/590)
Assay type: functional
Details: Concentration 20 uM, ASSAY_TEST Inhibition of Bacterial Growth, detection method Resazurin, Fluorescence (ex560/em590), MEDIA CAMHB, plate type 384well, CORNING #3640, time 18 hr

Row | SMILES | Inhibition [%]
1 | Nc1ncnc2c1ncn2C1C=C(CO)C(O)C1O (stereo not drawn) | 9.33
2 | CC1=Nc2ccccc2/C1=C\c1c(C)[nH]c2ccccc12 | 0.88
3 | CC1(C)OC2C(CO)OC(n3cnc4c(S)ncnc43)C2O1 (stereo not drawn) | 11.94
4 | CCOP(=O)(OCC)/C(C#N)=C/c1ccc([N+](=O)[O-])cc1 | 3.05
5 | Clc1[nH]cnc2nccc1-2 | 0.3
6 | O=C(Nc1cccc([N+](=O)[O-])c1)c1ccc2ccccc2c1O | 6.76
7 | Nc1ccc(S(=O)(=O)NCC2CCCCO2)cc1 (stereo not drawn) | 1.65
8 | CCOC(=O)c1c(N)ssc1=S | -3.33
9 | Cc1cc2c(c(C#N)c1C)NC=NC2C (stereo not drawn) | 15.46
10 | CC(C)N(C(=O)c1cccc([N+](=O)[O-])c1)C(C)C | 4.26
11 | Nc1ccc(Br)cc1Br | 2.13
12 | ClCC(CNCc1ccccc1)c1ccccc1 (stereo not drawn) | 0.62
13 | CC(C)(C)CC(C)(C)n1nnnc1N | 15.8
14 | O=c1[nH]c(=S)c2ncn(-c3ccccc3)c2[nH]1 | 3.12
15 | Cc1nnc2nc(-c3ccccc3)nc(-c3ccccc3)n12 | 2.26
16 | O=C1c2ccccc2C(=O)C1c1ccccn1 | 2.88
17 | CCOC(=O)/C(C#N)=C\c1c[nH]c2ccccc12 | -10.08
18 | O=C(N(c1ccccc1)c1ccccc1)N(c1ccccc1)c1ccccc1 | 8.76
19 | COc1cc(S(N)(=O)=O)c(OC)cc1N | 11.54

Row | SMILES | Inhibition [%]
20 | CSc1ccc(NC(=O)Nc2cc(C)ccn2)cc1 | 9.5
21 | CCCOc1ccc(-c2nc(-c3ccc(N)cc3)cs2)cc1 | 2.89
22 | CC(C)=C(c1ccc(Cl)cc1)c1c(N)ncnc1N | 10.95
23 | c1ccc(-c2ccc3c(c2)NCCN3)cc1 | 5.22
24 | CCCCSc1nc(O)cc(C(=O)O)n1 | 5.2
25 | COC(=O)C1CC(O)C(O)C(O)C1 (stereo not drawn) | 12.92
26 | CCn1c2ccccc2c2c3ncc4cccn4c3ccc21 | 1.37
27 | N#C/C(=C\c1ccc[nH]1)C(=O)c1ccccc1 | 0.79
28 | CC(C)Cc1nnc(N)s1 | 6.53
29 | Nc1ccc2c(c1)Cc1cc(Cl)c(Cl)cc1-2 | 15.96
30 | O=C(NC1CCCCC1)c1cc2ccccc2cc1O | 4.75
31 | Cn1c(=O)c2c(nc(Cc3ccccc3)n2C)n(C)c1=O | -5.53
32 | Nc1nc(N)c(/N=N/c2ccc(C(=O)O)cc2)c(N)n1 | 9.92
33 | c1ccc(-c2nnc(-c3ccccn3)s2)nc1 | 9.86
34 | Cc1cc(O)c2c(C)ccc(C)c2n1 | 3.82
35 | O=C(NC(=S)Nc1cccc(O)c1)c1ccco1 | 12.02
36 | Cc1nn(-c2ccccc2)nc1C(=O)Nc1ccc2[nH]ncc2c1 | 5.87
37 | CC1CC(C)(C)NC2(CCCC2)N1 (stereo not drawn) | 5.91
38 | N#Cc1n[nH]c2nc[nH]c(=O)c12 | 9.33
